Sfp inh: inhibitors of Bacillus subtilis Sfp phosphopantetheinyl transferase. Q9F4F7. Biochemical Sfp PPTase activity, qHTS. Potency, µM, for inactives: largest response in the series, negative = inhibition, actives largely listed as inhibitors. 3.5% of 310,000 active. AID 1490;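 note: the enzyme is Sfp with the accession as filed and its product quenches rhodamine fluorescence; 0% = enzyme reaction without inhibitor and -100% = no enzyme wells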
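After 15 min at room temperature with compound, 15 nM Sfp received 5 uM rhodamine-CoA plus 12.5 uM BHQ-2-ybbR (50 mM Hepes pH 7.6, 10 mM MgCl2). Rate came from the fluorescence difference over 30 min, ex 525/em 598 nm.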
GLS inh: glutaminase GLS (human) inhibition; 0.21% of 410,000 active; AID 624170; Potency, µM (titrated, usually from 45.5 µM), without a hit: at the top dose activity change, negative = inhibition, actives largely listed as inhibitors; O94925; GLS enzymatic activity, qHTS titration
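Compounds were pin-transferred onto hKGA, after which L-glutamine (1 mM solution) and a detection mix of glutamate oxidase, HRP and Amplex Red were added. Initial and 30 min RT fluorescence reads were collected.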
TrxR1 substrate: rat thioredoxin reductase 1 substrate activity | O89049 | purified TrxR1 substrate turnover, NADPH consumption readout | Potency, µM (titrated, usually from 114 µM), for the others: top-dose activity change, negative = substrate turnover | 0.01% of 390,000 active | AID 588456; note: nearly all actives have a fitted effect of over 50% in size
Target sequence (O89049 whole entry, looked up): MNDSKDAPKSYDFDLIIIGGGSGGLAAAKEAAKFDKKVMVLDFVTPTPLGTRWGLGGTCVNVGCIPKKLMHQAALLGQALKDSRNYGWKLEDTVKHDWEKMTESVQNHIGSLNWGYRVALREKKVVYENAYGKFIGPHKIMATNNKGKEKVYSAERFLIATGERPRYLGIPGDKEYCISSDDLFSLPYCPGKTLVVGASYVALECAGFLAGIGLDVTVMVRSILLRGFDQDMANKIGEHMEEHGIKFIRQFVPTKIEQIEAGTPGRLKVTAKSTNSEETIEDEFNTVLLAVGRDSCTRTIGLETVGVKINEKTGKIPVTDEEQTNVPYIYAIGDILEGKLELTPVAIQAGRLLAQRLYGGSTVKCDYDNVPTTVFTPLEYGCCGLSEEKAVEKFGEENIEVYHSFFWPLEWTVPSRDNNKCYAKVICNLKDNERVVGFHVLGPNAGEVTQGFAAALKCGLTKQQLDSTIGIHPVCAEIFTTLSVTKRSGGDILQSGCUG
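Rat TrxR1, dispensed at 90 nM, was prereduced with 400 uM NADPH (final) for 5 min at ~22 deg C, then incubated with compound 15 min before 400 uM selenite. A first-read NADPH fluorescence drop versus no-compound background flagged substrates.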
TrxR1 inh: rat TrxR1 inhibition. AID 588453. Potency, µM (highest dose often 114 µM), without a hit: at the top dose activity change, negative = inhibition, most hits filed as inhibitors. 1% of 390,000 active. recombinant rTrxR1, NADPH fluorescence consumption, selenite substrate; note: nearly all actives have a fitted effect of over 65% in size
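Rat TrxR1 (90 nM in the dispensed reagent) was pre-reduced with 400 uM NADPH for 5 min at room temperature, then incubated with compound for 15 min. After 400 uM selenite was added, NADPH fluorescence (Ex 340/Em 450 nm) was followed for 8 min.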
GCN5L2 inh: GCN5L2 (KAT2A) acetyltransferase inhibition; Potency, µM (titrated, usually from 58.9 µM), for the others: at the top dose activity change, negative = inhibition, actives largely listed as inhibitors; 0.21% of 390,000 active; AID 504327; GCN5L2 HAT assay, ThioGlo1 CoA-SH fluorescence; Q92830
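GCN5L2 (20nM final) in 50mM HEPES, 0.1mM EDTA pH 7.5, 0.01% Tween-20 was preincubated 15 min at room temperature with compound, then given ThioGlo1 (50uM), H3(1-25) peptide (75uM) and acetyl-CoA (70uM); CoA-thiol fluorescence (Ex340/Em540) was read at 0 and 20 min.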
VDR inhibitor: blocks the human vitamin D receptor; P11473; VDR-SRC2-3 peptide fluorescence polarization, 2 h; Potency, µM, inactives show max response, negative = inhibition, most hits filed as inhibitors; 0.93% of 400,000 active
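Two reagent solutions held at 4 deg C in the dark were dispensed, compounds pinned at 23 nl, and the mixture incubated 2 h at room temperature. Read-out: fluorescence polarization of VDR–SRC2-3 peptide binding.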
* marks the source's active call; other numbers are inactive results; u = inconclusive; x = no result shown; [ ] = dose if it differs, or a comment. Most compounds without a hit are left out; they make up all but 3.8% or so of the library. Calls come from the whole dose curve; as a rule, active = well fitted curve in the direction sought with a large enough effect; inconclusive = small, poorly fitted or top-dose-only effect, or another doubt; inactive = no such curve, though single readings can be large; an effect the other way counts as inactive or inconclusive. Unless noted, % is set by controls: 0 for no effect and ±100 for the full control effect; potency is the fitted concentration of half-maximal effect.

SMILES	Sfp inh	GLS inh	TrxR1 substrate	TrxR1 inh	GCN5L2 inh	VDR inhibitor
CCC(COC(C)=O)Nc1nc2c([nH]1)c(=O)n(C)c(=O)n2C (stereo not drawn)	2%	13%	5%	13%	-24%	16%
Cc1cc(NC(=O)c2ccc([N+](=O)[O-])cc2Cl)no1	14%	1%	-6%	4%	2%	-2%
CCOc1ccc(CCNC(=O)COC(=O)/C=C/c2ccc(C)o2)cc1OCC	56µM*	-15%	-5%	u	-10%	0%
C=CCNC(=S)N/N=C(\C)c1cccc(OC)c1	5%	24%	-20%	-29%	u	-1%
COc1cc2c(cc1OC)C(c1ccc(SC)cc1)CC(=O)N2 (stereo not drawn)	89µM*	2%	3%	22%	-4%	2%
CCCCc1ccc(NC(=O)CSC2=C(C#N)C(c3ccco3)C3=C(CCCC3=O)N2)cc1 (stereo not drawn)	7.9µM*	5%	-6%	-24%	4%	-5%
C/C(=N\NC(=O)c1ccc(Cl)cc1)c1ccccn1	8%	7%	-10%	-8%	u	20%
CC(=O)Nc1ccc(NS(=O)(=O)c2ccccc2)c2ccccc12	-7%	24%	4%	32%	2%	-1%
Cc1ccc(C(=O)Cn2c(=N)n(CCN3CCOCC3)c3ccccc32)cc1	x	4%	-1%[57.1 µM]	4%[57.1 µM]	-9%	12%
Fc1ccc(CSc2ccc(-c3ccc4c(c3)OCO4)nn2)cc1	3%	-4%	-6%	-2%	-8%	-5%
COC(=O)COc1ccc2c(c1)O/C(=C\c1ccco1)C2=O	56µM*	24%	7%[57.1 µM]	u	-4%	-29%
Brc1cccc(C2Nc3cccc4cccc(c34)N2)c1	-20%	-18%	1%	56µM*	0%	-14%
COc1ccc(Nc2nnc(SCc3cc(=O)n4ccsc4n3)s2)cc1	56µM*	10%	2%	0%	-21%	-14%
CCN1CCN(C(c2ccc(OC)cc2)c2c(O)cc(C)n(Cc3ccco3)c2=O)CC1 (stereo not drawn)	x	19%	6%[57.1 µM]	u	-11%	-19%
CC1(C)CC(N2CCN(CCO)CC2)=CC(=S)N1	50µM*	5%	6%[57.1 µM]	u	4%	-22%
O=C(OCCC12CC3CC(CC(C3)C1)C2)c1ccc(NCc2cc(O)ccc2O)cc1	x	-13%	-1%	3%	x	0%
Cc1cccc(OCC(=O)NC(Cc2ccccc2)C(=O)O)c1 (stereo not drawn)	28%	13%	-2%	3%	1%	-2%
CN(C)c1ccc(-c2cc(-n3ccnc3)ncn2)cc1	50µM*	x	x	x	-16%	50µM*
COCCNC(=S)NN=C1CCCCC1	40µM*	-38%	-2%[57.1 µM]	12%[57.1 µM]	-6%	-5%
Cn1cc(C(c2ccccc2OCC(=O)O)c2cn(C)c3ccccc23)c2ccccc21	-3%	14µM*	-7%	-8%[57.1 µM]	-5%	40µM*
O=C(Nc1ccc(Cl)cc1Cl)c1cccc(N2C(=O)C=CC2=O)c1	16%	1%	5%	2µM*	-14%	u
Cc1ccc(CSCC2Nc3ccc(C(=O)N4CCN(c5cccc(C)c5)C(C)C4)cc3NC2=O)cc1 (stereo not drawn)	50µM*	x	x	x	u	x
CC1(OC(=O)C2CCCC2)C(=O)C=C2C=C(c3ccsc3)N(Cc3ccco3)C=C2C1=O (stereo not drawn)	-20%	12%	-2%	32µM*	-13%	u
Cc1ccc(C)c(N=Cc2cc3c(cc2[N+](=O)[O-])OCO3)c1	u	5%	-9%[57.1 µM]	-43%	-12%	79µM*
O=C1/C(=C\c2ccc(O)c(O)c2)C(c2ccccc2)=NN1c1ccccc1	50µM*	0%	4%	u	1%	-24%
SMILES	Sfp inh	GLS inh	TrxR1 substrate	TrxR1 inh	GCN5L2 inh	VDR inhibitor
CCOc1ccc(C(=S)N2CCCC2)cc1OCC	56µM*	-6%	-1%	-2%	-24%	-18%
COc1ccc(CNc2ccnc(-c3ccc4c(c3)OCO4)n2)c(OC)c1	45µM*	x	x	x	-20%	-28%
COCCCN=C1NN=C(c2cc(C)n(Cc3ccco3)c2C)CS1	u	19%	4%	-20%	-9%	-11%
Fc1cccc(Cl)c1C1Nc2cccc3cccc(c23)N1	-15%	20%	-4%	56µM*	-15%	u
Cc1ccc(NC(=O)c2sc3ncn(CC(=O)N4CCN(c5ccccn5)CC4)c(=O)c3c2C)cc1Cl	6%	0%	3%	24%	-26%	-15%
OCC1OC([S-])[C@H](O)C(O)C1O.[Au+] (stereo partly drawn)	2.2µM*	11µM*	x	x	11µM*	u
O=c1[nH]c(-c2cccnc2)nc2ccccc12	10%	4%	3%	5%	-11%	-14%
CCN1CCCC1CN(Cc1cc2ccc(C)cc2[nH]c1=O)C(=S)Nc1ccc(OC)cc1 (stereo not drawn)	9%	-5%	-4%	-21%	-7%	-3%
COc1ccc2[nH]c(=O)c(CN(Cc3nnnn3Cc3ccco3)C3CCCCC3)cc2c1	8.9µM*	u	1%	18µM*	-20%	79µM*
O=c1[nH]c(Cc2ccc(F)cc2)nc2scc(-c3ccc(F)cc3)c12	-79%	-17%	-6%	-11%	-9%	u
CN1CCN(c2nc(-c3cccs3)cs2)CC1	56µM*	6%	1%[57.1 µM]	29%[57.1 µM]	-17%	4%
COC(=O)c1cccc(NC(=S)Nc2cccc(Cl)c2Cl)c1	10%	-23%	14%[57.1 µM]	-48%	-8%	-14%
Cc1c(C(=O)N2CCCC2)c(S(=O)(=O)N2CCCCC2)c(C)n1C	8%	0%	3%	18%	u	-6%
CC1CCN(Cc2c(O)ccc3c2O/C(=C\c2ccco2)C3=O)CC1	u	37%	-26%[57.1 µM]	u	-29%	4%
Cc1nn(-c2ccccc2)c2nc(-c3ccncc3)cc(C(=O)NCc3ccco3)c12	-25%	3%	1%	50µM*	-9%	-19%
O=C(Nc1ccccc1)c1cccc(C(=O)Nc2ccccc2)n1	17%	0%	14%	-1%	0%	12%
Cc1noc(NS(=O)(=O)c2ccc(NC(=O)CCC3CCCCC3)cc2)c1C	21%	-7%	5%[57.1 µM]	1%[57.1 µM]	-24%	1%
COc1ccc(-n2cc(-c3ccc(OC)c(OC)c3)[nH]c2=S)cc1	45µM*	18%	0%	u	-8%	-15%
CNC1C(O)C(O[C@H]2C(O)[C@@H](OC3OC(CN)=CCC3N)[C@H](N)C[C@@H]2N)OC[C@]1(C)O (stereo partly drawn)	1%	x	x	x	-5%	10%
Cn1nc(C(=O)OCC(=O)Nc2ccc(F)cc2Cl)c2ccccc2c1=O	x	-5%	6%	21%[57.1 µM]	1%	-2%
NS(=O)(=O)c1ccc(N=C2C(=O)Nc3ccccc32)cc1	7%	3%	2%	7%	-5%	10%

Bioassay records as filed in PubChem BioAssay.
